Rows were chosen to be rich in hits. Some 7.5% of all compounds tested hit in one or more screens of this group.
FLuc counter: inhibits or activates purified firefly luciferase, miR-21 counter-screen; purified FLuc, Km substrates, luminescence inhibition; Potency, µM (doses to about 57.5 µM), without a hit: top-dose activity change, negative = inhibition, usual class: inhibitors; hit rate 6.9% among 360,000; AID 588342; P08659;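 further: plate controls were vehicle for no effect and reference inhibitor for full effect; nearly all actives have a fitted effect of over 55% in size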
Target sequence (P08659 whole entry, looked up): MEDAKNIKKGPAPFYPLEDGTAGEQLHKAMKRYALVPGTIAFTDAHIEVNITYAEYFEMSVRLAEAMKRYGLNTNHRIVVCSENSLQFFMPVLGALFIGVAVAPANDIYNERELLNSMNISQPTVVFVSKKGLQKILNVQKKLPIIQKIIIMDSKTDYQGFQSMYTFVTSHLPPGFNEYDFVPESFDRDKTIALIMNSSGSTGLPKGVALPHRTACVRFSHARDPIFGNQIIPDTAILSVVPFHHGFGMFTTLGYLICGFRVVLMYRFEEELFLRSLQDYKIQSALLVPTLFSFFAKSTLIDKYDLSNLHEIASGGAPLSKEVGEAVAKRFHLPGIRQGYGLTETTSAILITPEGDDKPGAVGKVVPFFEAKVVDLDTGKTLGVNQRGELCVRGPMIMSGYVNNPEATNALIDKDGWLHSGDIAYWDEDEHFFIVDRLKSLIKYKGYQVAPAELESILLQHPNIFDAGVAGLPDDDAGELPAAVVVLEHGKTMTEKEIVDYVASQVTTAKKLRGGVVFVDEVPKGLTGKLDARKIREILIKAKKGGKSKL
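Purified P. pyralis luciferase, 10 nM final, with Km-level 10 uM D-luciferin and 10 uM ATP in 50 mM Tris acetate pH 7.5, 10 mM Mg acetate, 0.01% Tween-20, 0.05% BSA; 6-point qHTS titration about 60 µM downward; luminescence read.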
ELG1 genotoxic: genotoxicity induction in ELG1-luciferase HEK293T cells. HEK293T ELG1-luciferase reporter, luminescence, 16 h. Potency, µM (top dose mostly 46 µM), inactives show at the top dose activity change, positive = activation, actives largely listed as activators. hit rate 1.3% among 330,000. AID 504466; further: % of control where 0% means no effect; nearly all actives have a fitted effect of over 60% in size
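DMSO vehicle served as control against compound-treated ELG1-luciferase HEK293T cells; exposure lasted 16 hr at 37 °C and 5% CO2, followed by ONE-Glo luminescence detection after 30 min.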
KinaseGlo FLuc: blocks Kinase-Glo luciferase, a counter-screen artifact; Kinase-Glo luciferase, ATP luminescence, 8 min; hit rate 0.28% among 200,000; AID 1379; Q27757; Potency, µM (doses to about 38.3 µM), inactives show top-dose activity change, negative = inhibition, hits mostly inhibitors; further: on the % scale 0 is the no-effect control and ±100 the full control effect; nearly all actives have a fitted effect of over 60% in size
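Inhibition of Kinase-Glo luciferase light generation was assessed at 10 uM ATP in pH 7.2 imidazole buffer, with luminescence measured after eight minutes at ambient temperature.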
Rab9 prom act: activates the Rab9 promoter; Huh7 Rab9 promoter-luciferase reporter, luminescence, 24 h; Potency, µM (series often up to 9.22 µM), for the others: top-dose activation, negative = inhibition, hits mostly activators; hit rate 2.8% among 320,000; further: % of control where 0% means no effect; nearly all actives have a fitted effect of over 60% in size
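Steps: seed 1500 Huh7 Rab9-luc cells per well, rest 2 h at 37 °C; add compound in DMSO; incubate 24 h; add luciferase reagent, 10 min ambient; read luminescence.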
NPC1 promoter act: NPC1 promoter activation; Huh7 NPC1 promoter luciferase reporter, 24 h; Potency, µM (titrated, usually from 9.22 µM), for the others: top-dose activation, hits mostly activators; hit rate 2.4% among 320,000; AID 485313; further: % of control where 0% means no effect; nearly all actives have a fitted effect of over 60% in size
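Quantitative HTS used a cell-based reporter: Huh7 cells stably bearing the NPC1 promoter upstream of luciferase were treated with compounds for 24 h, and promoter activation was read as luminescence.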
SMN2 splice enh: increases expression of the SMN2 splice variant | hit rate 2.8% among 210,000 | Potency, µM (highest dose often 46.1 µM), for inactives: top-dose activity change, positive = activation, most hits filed as activators | HEK293 SMN2-luciferase splicing reporter, luminescence, 30-36 h; further: % of control where 0% means no effect; nearly all actives have a fitted effect of over 55% in size
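HEK293 cells carry an SMN2 […]–luciferase reporter in which exon 7 inclusion puts luciferase in frame. Cells were plated 10-12 h before compound addition, then incubated 30-36 h at 37C. ONE-Glo luminescence was read; sodium butyrate at 4.5 mM final served as control.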
* hit, by the source's call; ? = inconclusive; nt = no result given; [ ] = remark or other dose. The call rests on the fitted dose curve; in most records, active means well fitted curve in the direction sought with a large enough effect; inconclusive means small, poorly fitted or top-dose-only effect, or another doubt; inactive means no such curve, though single readings can be large; an effect the other way counts as inactive or inconclusive. Potency means the concentration at half of the fitted maximal effect.

SMILES | FLuc counter | ELG1 genotoxic | KinaseGlo FLuc | Rab9 prom act | NPC1 promoter act | SMN2 splice enh
COc1cccc(C(=O)Nc2ccc(F)cc2F)c1 | ? | ? | -14% | ? | ? | 13µM*
Cc1cc(C(=O)NC2CCCc3c2cnn3-c2ccc(C(C)(C)C)cc2)n[nH]1 (stereo not given) | ? | 6% | nt | -13% | -8% | nt
COc1ccc(/C=C2\SC(=O)N(CCNC(=O)C3CC4C=CC3C4)C2=O)cc1 (stereo not given) | 6.7µM* | ? | 0% | 0.71µM* | 2.8µM* | 25µM*
COc1ccc(C)cc1NC(=O)/C=C/c1ccc(OC)c(S(=O)(=O)N2CCOCC2)c1 | 0% | -1% | nt | -3% | -1% | nt
COC(=O)CCCCCN1C(=O)NC(CC2CC2)C(C(=O)OCc2ccccc2)=C1C (stereo not given) | nt | nt | -3% | nt | nt | -28%
O=C(N/N=C/c1c(Cl)cccc1Cl)c1cccc(F)c1 | -7% | 17% | -1% | 24% | 12% | -3%
S=c1[nH]nc(-c2n[nH]c3c2CCC3)n1/N=C/C=C/c1ccccc1 | -9% | -2% | nt | -6% | 1% | nt
CC1=NN2C(=N)/C(=C\c3cc(C)n(-c4ccccc4)c3C)C(=O)N=C2S1 | 4.8µM* | 7% | 10% | 5% | 11% | -34%
Nc1ccc(CSc2ccc(Cl)cc2)cc1 | 27µM* | ? | 0% | ? | ? | 26%
Cc1ccccc1NC(=O)/C(C#N)=C/c1ccc(-c2ccc(Cl)c(C(=O)O)c2)o1 | 19µM* | 12% | nt | 3.2µM* | 2.8µM* | nt
O=C1NC(=S)S/C1=C/c1ccc(N2CCOCC2)o1 | 9.5µM* | 15% | ? | 11% | 11% | -26%
CCCCCCCC1=Cc2ccccc2C(C(C(C)=O)C(=O)OC)N1C(=O)OC (stereo not given) | nt | nt | -9%[7.66 µM] | nt | nt | 2%[9.22 µM]
CC(C)Nc1cc(C(C)(C)C)nc2c(-c3ccccc3)cnn12 | 11µM* | ? | nt | 2.8µM* | ? | nt
O=c1cc(C(F)(F)F)[nH]c2ccc(OC(F)(F)F)cc12 | 21µM* | -7% | nt | -1% | -4% | nt
CCOC(=O)/C(C(C)=O)=C1/OC(=O)c2ccccc21 | -1% | -5% | -1% | -2% | 1% | 6%
O=C(CC1CS(=O)(=O)CC1CC(=O)Nc1ccc2c(c1)OCCO2)Nc1ccc2c(c1)OCCO2 (stereo not given) | 17µM* | ? | -1% | 7% | 12% | nt
COC(=O)C(C)Oc1ccc2cc(-c3ccccc3)c(=O)oc2c1 (stereo not given) | 24µM* | 3% | nt | -4% | -1% | nt
CCc1ccc(/C=C2/C(=O)NC(=O)N2C(C)=O)cc1 | 8.5µM* | 12% | nt | 28% | 15% | nt
COc1ccc(-c2nn(-c3ccccc3)cc2/C=N/Nc2ccc(Cl)c(C(=O)O)c2)cc1OC | 13µM* | 10% | nt | 1% | 2% | nt
Cc1cc(-c2ccccc2)nc(N/N=C/c2ccc([N+](=O)[O-])cc2)n1 | -26% | -8% | -2% | 1% | -3% | 1%[1.84 µM]
COc1ccccc1NC(=O)c1ccc2nc(C)sc2c1 | ? | 7% | nt | ? | 4µM* | nt
O=C(Nc1nnc(SCc2ccccc2)s1)c1cc2c(s1)CCCC2 | ? | ? | -4% | 20% | 10% | -35%
COc1ccc(/C(N)=N/OC(=O)C2CCCCC2)cc1 | 8.5µM* | 8.2µM* | nt | ? | 2.8µM* | nt
COC(=O)CCC(=O)COc1ccc(OC)cc1C#N | ? | ? | nt | 2.5µM* | ? | nt
CN(Cc1cccnc1)C(=O)c1cc(COc2ccc3c(c2)CCCC3)on1 | 11µM* | ? | nt | ? | 1.3µM* | nt
COc1ccc(CNC(=O)C2CCN(S(=O)(=O)c3ccc4c(ccn4C)c3)CC2)cc1 | -3% | nt | nt | nt | nt | 8%
Cc1cccc(Nc2nnc(SC3CCOC3=O)s2)c1C (stereo not given) | ? | 0% | -1% | 3% | -4% | 1%
Cc1ccc2cc(CCNC(=O)Cc3cccs3)c(=O)[nH]c2c1 | 0% | -1% | -1% | -9% | -1% | ?

Screens deposited in PubChem by National Center for Advancing Translational Sciences (NCATS).
